# Assay outcomes deposited in PubChem BioAssay by several laboratories.
# NCOA1 inh = inhibitors of human steroid receptor coactivator 1 (SRC1). Q15788. HEK293 GAL4-SRC1 luciferase reporter, luminescence. inhibition, % at 3.6 µM. actives 0.12% (n = 360,000). AID 588354;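 active = inhibition above the campaign mean plus 3 SD, with each screening campaign given its own cutoff, cut at about 60% in these data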
# Gli-Sufu block = antagonists of Gli-Sufu signaling; actives 0.74% (n = 340,000); inhibition, % at 5 µM; Sufu-KO-LIGHT fibroblasts, Gli luciferase reporter luminescence;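 active = inhibition above about 55%, limit read from the data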
# COUP-TFII inh = blocks human COUP-TFII nuclear receptor. P24468. HEK293T NGFI-A luciferase reporter, luminescence. inhibition, % at 8.6 µM. actives 0.7% (n = 370,000). AID 686940;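 active = inhibition above a per-plate cutoff, mean inhibition of test wells between control levels plus 3 SD, cut at about 38% in these data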;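 also: cells cotransfected with COUP-TFII expression vector driving the NGFI-A reporter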
# NCOA3 inh = human NCOA3 inhibition; Q9Y6Q9; HEK293 GAL4-SRC3 luciferase reporter, luminescence; inhibition, % at 3.6 µM; actives 0.17% (n = 360,000); AID 588352;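 active = inhibition above a per-campaign cutoff, the mean of all compounds plus 3 SD, cut at about 60% in these data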;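 also: higher means less SRC3-driven luciferase light from the GAL4 reporter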
# NCOA2 inhibitor = human SRC2 (NCOA2) inhibition; Q15596; HEK293 GAL4-SRC2 luciferase reporter, luminescence; inhibition, % at 9 µM; actives 0.17% (n = 370,000); AID 651957;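 active = inhibition above the mean inhibition of all tested compounds plus 3 SD, set per campaign, cut at about 52% in these data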
# LRH-1 inv ag = NR5A2 inverse agonism in reporter assay | actives 0.13% (n = 360,000) | HEK293T StAR-luciferase reporter, LRH-1 transfected, 24 h | inhibition, % at 3.6 µM;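 active = inhibition above the mean inhibition of all tested compounds plus 3 SD, cut at about 73% in these data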
# Gal4-VP16 ctr = counter-screen for COUP-TFII antagonists: inhibitors of VP16; inhibition, % at 8.5 µM; shares compounds with COUP-TFII inh; HEK293 Gal4-VP16 luciferase reporter, luminescence; AID 687007; actives 25% (n = 2,500); in the data active = inhibition above about 13%
# NR2F2 inh conf = COUP-TFII (NR2F2) inhibition, confirmation assay; shares compounds with COUP-TFII inh; HEK293 NGFI-A luciferase reporter, luminescence; inhibition, % at 8.5 µM; actives 45% (n = 2,500);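 active = mean inhibition over three repeats above a set limit taken from the earlier primary screen, cut at about 38% in these data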
# Numbers stand for hits; - = inactive; . = not tested or not shown; ! = not active in a repeat. Only some compounds are listed: those with a hit (about 1.2% of all), similar ones and a draw of the others.
SMILES,NCOA1 inh,Gli-Sufu block,COUP-TFII inh,NCOA3 inh,NCOA2 inhibitor,LRH-1 inv ag,Gal4-VP16 ctr,NR2F2 inh conf
Cc1ccc(C2NC(=O)c3n[nH]c(C(C)C)c32)cc1 (stereo not drawn),.,.,-,.,-,.,.,.
COc1cc(C=C2CN(C)C(=O)C2=O)ccc1O,-,.,-,-,-,-,.,.
Cc1cc(NCc2ccccn2)nc2ccccc12,-,-,-,-,-,-,.,.
CCC(=O)N1CCN(c2ccc(NC(=O)COc3ccccc3Cl)cc2)CC1,-,-,50,-,-,-,-,-
O=C(N[C@H](Cc1ccccc1)C(=O)N1CCN(c2ccc(Cl)cn2)CC1)[C@H]1O[C@@H](n2ccc(=O)[nH]c2=O)[C@H](O)[C@@H]1O,.,.,-,.,-,.,.,.
COc1ccc(/C=C2\CC/C(=C\c3ccc(OC)c(OC)c3)C2=O)cc1OC,-,-,51,-,65,-,32,50
COc1ccccc1C(=O)N1CCC(Oc2cccnc2)CC1,.,.,-,.,-,.,.,.
Cc1cc(C)c(CN2CCC(n3nccc3NC(=O)C3CCOC3)CC2)cc1C (stereo not drawn),-,-,-,-,-,-,.,.
COCCN(CCOC)C(=O)[C@@H](Cc1ccccc1)NC(=O)[C@H]1O[C@@H](n2ccc(N)nc2=O)[C@H](O)[C@@H]1O,.,.,-,.,-,.,.,.
OCCCNc1ncnc2scc(-c3ccc(Cl)cc3)c12,-,-,38,-,-,-,-,-
COc1ccc(S(=O)(=O)N/N=C\c2ccc3c(c2)OCO3)c(OC)c1,-,-,48,-,-,-,-,-
O=C(NCCc1ccccc1)OCc1cn(-c2cccc(Cl)c2)nn1,.,.,-,.,-,.,.,.
CCc1ccc(C(=O)Nc2nc3ccccc3[nH]2)cc1,-,-,74,-,68,-,-,-
O=C(NCc1cccc(Cl)c1)c1cccc(OC2CCN(C(=O)C3CC3)CC2)c1,-,-,56,-,-,-,-,-
O=C(Nc1nc2ccccc2[nH]1)c1ccccc1F,-,-,62,64,65,-,33,48
CCOC(=O)COc1ccc(S(=O)(=O)NCc2ccncc2)cc1,-,-,49,-,-,-,-,-
CCCOc1ccc(C(=O)Nc2ccc(S(=O)(=O)NC3=NCCCCC3)cc2)cc1,-,-,43,-,-,-,-,-
COc1ccc(C(=O)N2CCN(c3cccc(Cl)c3)CC2)c(OC)c1,-,-,-,-,-,-,.,.
CC(C)Oc1cccc(C(=O)C2CCCN(Cc3cnc(N4CCOCC4)s3)C2)c1 (stereo not drawn),-,-,37,-,-,-,-,-
CCc1c(-c2ccccc2F)ncn1Cc1cccc(-c2ccccc2)c1,.,.,44,.,-,-,-,-
O=C(CCl)N(c1ccccc1)c1c[nH]c2ccccc12,-,-,-,-,-,-,.,.
Cc1ccc(NC(=O)C2CCN(c3ncccn3)CC2)cc1C,.,.,-,.,-,.,.,.
C[C@H]1COC(=O)[C@@H](NC(=O)OCC2c3ccccc3-c3ccccc32)C/C=C\C[C@H](CC(=O)NCCO)C(=O)N1,-,-,-,-,-,-,.,.
O=C(Nc1ccc(F)cc1F)N1CCCN(c2ccc(C(F)(F)F)cn2)CC1,-,-,-,-,-,-,.,.
CC(C)Oc1cccc(-c2n[nH]c(=S)n2N=Cc2ccc(O)cc2O)c1,.,.,-,.,-,.,.,.
SMILES,NCOA1 inh,Gli-Sufu block,COUP-TFII inh,NCOA3 inh,NCOA2 inhibitor,LRH-1 inv ag,Gal4-VP16 ctr,NR2F2 inh conf
Cc1ccc(NC(=O)C2CCN(S(=O)(=O)c3ccc4c(c3)CC(C)N4C(=O)C3CCC3)CC2)nc1 (stereo not drawn),-,-,45,-,-,-,-,-
O=C(N/N=C/c1ccc([N+](=O)[O-])s1)c1ccccc1,-,-,38,-,-,-,31,-
Cc1nc(Nc2ncc(C(=O)Nc3c(C)cccc3Cl)s2)cc(N2CCN(CCO)CC2)n1,.,.,39,.,-,.,-,-
C=CC(=O)N1C/C(=C/c2ccccc2)C(=O)/C(=C\c2ccccc2)C1,-,-,98,-,67,-,71,101
CCN(CC)CC(C)(C)C(=O)/C=C/c1ccc(/C=C/C(=O)C(C)(C)CN(CC)CC)cc1,-,-,92.7,-,73.6,91.0,88.7,101.3
Cc1ccc(-n2ncc3c(N4CCCC4)ncnc32)c(C)c1,-,-,-,-,-,-,.,.
Cc1ccc(S(=O)(=O)N2CCc3ccccc3C2)cc1,-,-,-,-,-,-,.,.
CC1(C)C=Cc2ccc(O)c(C(=O)/C=C/c3ccccc3)c2O1,.,.,44.1,.,.,.,17.9,-
CCN(CC)S(=O)(=O)c1ccc(/C=C/C(=O)O)cc1,-,-,-,-,-,-,.,.
O=C(CSc1cccc[n+]1[O-])N1CCCCCC1,-,-,-,-,-,-,.,.
Cc1cccc(NC(=O)C2CCCN2S(=O)(=O)c2cccnc2)c1C (stereo not drawn),.,.,-,.,-,.,.,.
CC(=O)Oc1ccc2c(c1)OC(c1ccccc1)CC21CC(C)(C)NC(=S)N1 (stereo not drawn),-,-,-,-,-,-,.,.
Cc1ccc(C)c(C(=O)CN2C(=O)c3ccccc3S2(=O)=O)c1,-,-,-,-,-,-,.,.
CCOc1ccc(CCNC(=O)c2cc3sccc3n2CC)cc1OC,.,.,57,.,-,.,-,-
COc1cccc(N(C(=O)c2cnccn2)C(C(=O)NC2CCCCC2)c2ccc(Cl)cc2)c1 (stereo not drawn),-,-,-,-,-,-,.,.
C=CCc1cccc(CNc2cnc3ccccc3c2)c1O,-,-,47,-,-,-,-,-
CC(=O)c1ccc(N2CCN(C(=O)/C=C/c3ccc(S(=O)(=O)NCc4ccco4)cc3)CC2)cc1,-,-,54,-,-,-,-,-
COc1ccc(N/C(=C\C(=O)c2ccccc2)c2ccccc2)cc1OC,.,.,-,.,-,.,.,.
COc1ccc(C(=O)CSc2nnc(-c3cccc(Cl)c3)n2Cc2ccco2)cc1,.,.,-,.,-,.,.,.
Cc1nn(C)c(Cl)c1NC(=O)OCc1ccc(Cl)cc1Cl,-,-,53,-,-,-,-,-
O=C(c1ccc2c(=O)n(Cc3ccc(Cl)cc3)c(=S)[nH]c2c1)N1CCCC1,-,-,-,-,-,-,.,.
Cc1csc(NC(=O)Cc2nn(C)c(=O)c3ccccc23)n1,-,-,45,-,-,-,-,-
CCOC(=O)N1CCN(C(=O)CSCC(=O)Nc2nc(-c3ccc(-c4ccccc4)cc3)cs2)CC1,-,-,68,-,-,-,-,71
CN(C)c1ccc(N=Nc2nc3ccccc3n2C)cc1,-,-,61,-,-,-,-,-
